Results filed as inconclusive are left out. The source holds several records for some structures; these can differ, active in one and inactive in another. Active and inactive are the calls of the source. Unless noted, calls follow the shape of the dose curve; as a rule, active = well fitted curve in the direction sought with a large enough effect; inconclusive = small, poorly fitted or top-dose-only effect, or another doubt; inactive = no such curve, though single readings can be large; an effect the other way counts as inactive or inconclusive.

Assay [1] concerns the target M-phase phosphoprotein 8 (Homo sapiens) (UniProt Q99549). The assay is described as follows: qHTS Validation Assay for Inhibitors for MPP8 Chromodomain Interactions with Methylated Histone Tails (AID 488949). Also: nearly all actives have a fitted effect of over 55% in size. Also: potency is read from the fitted curve at half-maximal effect. In short, it runs like this:
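AlphaScreen proximity signal from streptavidin donor and Ni-chelate acceptor beads (10 ug/mL each) reported binding of MPP8 to trimethyl-K9 H3(1-18) peptide, both at 50 nM. The complex formed 30 min before a 30 min compound exposure at room temperature, in PBS pH 7.4.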
Background: Quantitative high-throughput screening tests each substance at several concentrations.

For assay [2], the target named is Chromobox protein homolog 1 (Homo sapiens) (UniProt P83916). The assay can be described thus: qHTS Validation Assay for Inhibitors of HP1-beta Chromodomain Interactions with Methylated Histone Tails (AID 488953). Also: nearly all actives have a fitted effect of over 50% in size. Also: potency is read from the fitted curve at half-maximal effect. The essentials:
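AlphaScreen proximity readout: streptavidin donor and Ni-chelate acceptor beads, 10 ug/mL final, 30 min dark, RT. Complex of 50 nM HP1-beta and 50 nM b-H3(1-18)K9me3 formed 30 min, then compound-treated 30 min; PBS pH 7.4/0.01% Tween-20.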

Assay [3] has as its target Methanococcus maripaludis chaperonin (MmCpn) (UniProt Q6LX38). The assay can be described thus: High-Throughput Screening for Modulators of Cytosolic Chaperonin Activity: MmCpn Primary Screen (AID 488978).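 Also: 50 nM MmCpn enzyme hydrolysing 30 µM ATP at 37 °C; 0% is about no effect.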 In short, it runs like this:
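ATPase activity of 50 nM MmCpn was assayed with 30 uM ATP, 10 minutes at 37C, after a 5 min compound preincubation at room temperature. ADP production was read as HTRF emission at 590 and 665 nm.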

Assay [4] deals with Transient receptor potential cation channel subfamily V member 1 (Homo sapiens) (UniProt Q8NER1). The assay is described as follows: HTS Assay for Compounds that Act as Enhancers of the Vanilloid Receptor 1 (AID 488979). Also: 0% is about no effect. The essentials:
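Calcium influx kinetics via Fluo-8 (480/520 nm) in TRPV1-expressing cells, 2000/well cultured overnight at 35.5C. Compound-alone read 3 min (agonist phase), followed by EC20 capsaicin challenge for 2 min (enhancer phase).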

Assay [5] has as its target Thyrotropin receptor (Homo sapiens) (UniProt P16473). The assay can be described thus: qHTS Assay for Antagonists of the Thyroid Stimulating Hormone Receptor (AID 488980). Also: series mostly up to about 58 µM; 0% is about no effect. In short, it runs like this:
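Inhibition of cAMP raised by EC80 TSH (4 nM final) was read by HTRF, with lysate cAMP competing against cAMP-d2 for cryptate antibody after 30 min at room temperature. The cells were transfected HEK293 held in phosphodiesterase inhibitor RO 20-1724 at 70 uM.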

The target in assay [6] is D(1A) dopamine receptor (Homo sapiens) (UniProt P21728). The assay is described as follows: HTS Assay for Allosteric Agonists of the Human D1 Dopamine Receptor: Primary Screen for Potentiators (AID 488982). Also: 0% is about no effect. In short, it runs like this:
(§1)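 Calcium flux in an inducible, force-coupled HEK293 Trex D1 line (overnight at 30 C): agonist mode is the 180 s kinetic read after compound; potentiator mode is the following 180 s read after dopamine at EC20.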

Assay [7] in a line: Validation screen for small molecules that induce genotoxicity in human embryonic kidney (HEK293T) cells expressing luciferase-tagged ELG1 (AID 493106). Also: 0% is about no effect. In short, it runs like this: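 qHTS format; 2,000 HEK293T ELG1-luc cells/well; 23 nL compound via pin tool; 16 hr, 37 °C/5% CO2; ONE-Glo, 30 min RT; luminescence read.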
The target in assay [8] is ATPase family AAA domain-containing protein 5 (Homo sapiens) (UniProt Q96QE3). The assay can be described thus: Validation screen for small molecules that inhibit ELG1-dependent DNA repair in human embryonic kidney (HEK293T) cells expressing luciferase-tagged ELG1 (AID 493107).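 Also: cells co-treated with the DNA-damaging agent 5-fluorouridine alongside compound; series mostly up to about 46 µM; % is scaled to controls: 0 for no effect and ±100 for the full control effect; inhibitors lower the ELG1-luciferase luminescence signal; nearly all actives have a fitted effect of over 70% in size.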 In short, it runs like this: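 ELG1-luciferase HEK293T reporter; 5-fluorouridine + compound/DMSO, 16 hr, 37 °C, 5% CO2; ONE-Glo 30 min RT; luminescence read, qHTS format.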

Assay [9] can be described thus: Nrf2 qHTS screen for inhibitors: Validation (AID 493153; active = well fitted inhibition curve with a large enough effect in the main read-out, with a control signal flat, not every such curve was filed as active). As to conditions: Potency: luciferase luminescence; viability change: measured here: cytotoxicity max response. The essentials:
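Concentration-response test in A549 ARE_Fluc reporter cells (5% FBS OPTI-MEM), compound exposure 18-24 h at 37°C, 5% CO2. Cell viability measured first by CellTiter-Fluor fluorescence; ARE-driven luciferase luminescence then measured as Nrf2 activity.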

The nature of assay [10]: qHTS for Inhibitors of Cell Surface uPA Generation: Validation Assay (AID 493164).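 Also: RAW 264.7 macrophage cells exposed to compound for 18 h; 0% is about no effect.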 The essentials:
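Compounds are titrated over seven points (2.45 nM–38.3 uM final) onto pre-plated RAW 264.7 cells and incubated for 18 h. Retained intracellular ATP, measured with ATP-Lite, indicates blocked lethal factor entry.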

Assay [11] has as its target Galactokinase (Homo sapiens) (UniProt P51570). The assay is described as follows: qHTS Validation Assay for Inhibitors of Human Galactokinase (GALK) (AID 493189). Also: 0% is about no effect. The essentials: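 Inhibition was measured as remaining ATP, detected by luciferase luminescence after a 1 h room-temperature reaction. Final conditions: 5 nM GALK, 100 uM galactose, 35 uM ATP, pH 8.0 HEPES buffer.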

Assay [12] in a line: Validation screen for small molecules that induce DNA re-replication in SW480 colon adenocarcinoma cells (AID 504364). Also: 0% is about no effect. In short, it runs like this: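 Read-out: total Hoechst intensity of nuclei by fluorescence scanning imager; hits raise the fraction of nuclei with elevated DNA content. Cells received compound for 48 hr at 37 C before a 40 min stain.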
Assay [13] has as its target Peptidyl-prolyl cis-trans isomerase NIMA-interacting 1 (Homo sapiens) (UniProt Q13526). The assay is described as follows: qHTS Validation Assay to Find Inhibitors of Pin1 (AID 504536; active = well fitted inhibition curve with a large enough effect in the polarisation, with a control signal flat, not every such curve was filed as active; the % refers to the polarisation;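 also: 0% = full Pin1 enzyme wells and -100% = no-enzyme wells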). The essentials: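 Fluorescence polarization competition: compounds (titration) displace HiFluor-488-labeled Pin1-1b peptide from Pin1 (0.3 uM final) in pH 7.5 HEPES buffer with DTT, 10 min at room temperature; %Activity normalized to no-enzyme wells, curves fitted.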

For assay [14], the target named is Phosphoglycerate kinase, glycosomal (Trypanosoma brucei brucei) (UniProt P07378). The assay can be described thus: qHTS Validation Assay to Find Inhibitors of Phosphoglycerate Kinase (AID 504547).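 Also: control wells lack PGK and mark full inhibition.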 In short, it runs like this:
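Luminescence end-point (Kinase-Glo Plus, 10 min) after a 60 min room-temperature coupled reaction. GAPDH at 100nM final supplies 1,3-BPG to PGK. Buffer: 100mM TEA pH 7.6, 5mM MgCl2, 0.01% Tween-20. Wells lacking PGK served as controls.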

Assay [15] addresses Ubiquitin carboxyl-terminal hydrolase 1 (Homo sapiens) (UniProt O94782). The assay can be described thus: Inhibitors of USP1/UAF1: Pilot qHTS (AID 504865). Also: nearly all actives have a fitted effect of over 35% in size. Also: potency is read from the fitted curve at half-maximal effect. The essentials:
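Deubiquitinase activity followed as kinetic rhodamine fluorescence release from 150 nM Ub-Rho. 1 nM USP1/UAF1 with compound, after 15 min room-temperature preincubation, in HEPES pH 7.8 buffer containing TCEP, EDTA, BSA and Tween-20.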

The target in assay [16] is D(1A) dopamine receptor (Homo sapiens) (UniProt P21728). The assay can be described thus: HTS Assay for Allosteric Agonists of the Human D1 Dopamine Receptor: Primary Screen for Agonists (AID 488981). Also: potency is read from the fitted curve at half-maximal effect. As to activation: 0% is about no effect. The essentials: as §1
The target is the same in assay [17]. The assay is described as follows: HTS Assay for Allosteric Agonists of the Human D1 Dopamine Receptor: Primary Screen for Antagonists (AID 488983).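 Also: calcium flux response to an EC80 dopamine challenge measured with no-wash dye; % is scaled to controls: 0 for no effect and ±100 for the full control effect; nearly all actives have a fitted effect of over 65% in size.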 The essentials:
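Calcium flux readout, no-wash dye, inducible HEK293 T-REx D1 line (force-coupled). Compound added after 10 s baseline, 180 s kinetic read; then dopamine at EC80, further 180 s read.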

The target in assay [18] is ATP-dependent 6-phosphofructokinase (Trypanosoma brucei brucei) (UniProt O15648). The assay is described as follows: qHTS Assay to Find Inhibitors of T. brucei phosphofructokinase: hit validation (AID 492961).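 Also: luminescence reports ADP formed as PFK phosphorylates fructose-6-phosphate with ATP; series mostly up to about 51 µM; % is scaled to controls: 0 for no effect and ±100 for the full control effect.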 In short, it runs like this: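 In this biochemical qHTS validation, titrated compounds were tested against 1.25 nM PFK with 0.1 mM ATP and 0.5 mM F6P. Percent activity came from controls lacking or containing enzyme.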

Assay [19] has as its target Thyrotropin-releasing hormone receptor (Homo sapiens) (UniProt P34981). The assay is described as follows: qHTS for Small Molecule Agonists and Allosteric Enhancers of Human TRH Receptor: Validation Screen for Agonists (AID 493127;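 active = calcium activation more than 3 SD above the typical response in the agonist read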;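 also: intracellular calcium rise by fluo-8 fluorescence before TRH EC20 addition; 0% is about no effect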). To be noted: TRH receptor agonist cell assay; at 2 µM; stronger effect = higher value. In short, it runs like this: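 Read-out: intracellular calcium release measured kinetically by FDSS (fluo-8, ex 480/em 530 nm), 1 reading/s after a 10-cycle baseline. TRHR cells, 2000/well, cultured 18 h at 33.5C, dye-loaded at room temp. Compound-evoked positive calcium signal flags agonists.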

Transient receptor potential cation channel subfamily V member 1 (Homo sapiens), sequence (Q8NER1 whole entry, looked up): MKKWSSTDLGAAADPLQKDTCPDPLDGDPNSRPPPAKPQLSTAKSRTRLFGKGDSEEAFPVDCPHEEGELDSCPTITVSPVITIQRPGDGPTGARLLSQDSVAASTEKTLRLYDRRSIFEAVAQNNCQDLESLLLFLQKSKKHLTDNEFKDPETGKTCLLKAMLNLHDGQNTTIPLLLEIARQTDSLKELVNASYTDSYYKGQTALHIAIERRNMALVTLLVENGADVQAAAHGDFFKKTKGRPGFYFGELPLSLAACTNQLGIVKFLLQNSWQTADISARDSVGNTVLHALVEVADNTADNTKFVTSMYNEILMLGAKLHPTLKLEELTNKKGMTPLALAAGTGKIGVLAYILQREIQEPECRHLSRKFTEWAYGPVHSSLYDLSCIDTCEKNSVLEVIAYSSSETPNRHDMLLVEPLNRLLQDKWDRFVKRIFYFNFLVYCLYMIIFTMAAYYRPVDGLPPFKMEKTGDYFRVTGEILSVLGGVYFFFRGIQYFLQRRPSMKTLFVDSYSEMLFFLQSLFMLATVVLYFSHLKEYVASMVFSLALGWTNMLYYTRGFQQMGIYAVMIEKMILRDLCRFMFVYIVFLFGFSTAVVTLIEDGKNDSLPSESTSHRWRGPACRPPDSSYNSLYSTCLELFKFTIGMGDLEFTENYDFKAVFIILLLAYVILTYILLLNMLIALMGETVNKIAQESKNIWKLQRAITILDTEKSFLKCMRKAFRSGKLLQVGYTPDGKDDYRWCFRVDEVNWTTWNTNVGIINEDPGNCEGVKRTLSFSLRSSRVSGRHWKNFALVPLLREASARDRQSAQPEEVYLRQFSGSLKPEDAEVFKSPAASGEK
Phosphoglycerate kinase, glycosomal (Trypanosoma brucei brucei), sequence (P07378 whole entry, looked up): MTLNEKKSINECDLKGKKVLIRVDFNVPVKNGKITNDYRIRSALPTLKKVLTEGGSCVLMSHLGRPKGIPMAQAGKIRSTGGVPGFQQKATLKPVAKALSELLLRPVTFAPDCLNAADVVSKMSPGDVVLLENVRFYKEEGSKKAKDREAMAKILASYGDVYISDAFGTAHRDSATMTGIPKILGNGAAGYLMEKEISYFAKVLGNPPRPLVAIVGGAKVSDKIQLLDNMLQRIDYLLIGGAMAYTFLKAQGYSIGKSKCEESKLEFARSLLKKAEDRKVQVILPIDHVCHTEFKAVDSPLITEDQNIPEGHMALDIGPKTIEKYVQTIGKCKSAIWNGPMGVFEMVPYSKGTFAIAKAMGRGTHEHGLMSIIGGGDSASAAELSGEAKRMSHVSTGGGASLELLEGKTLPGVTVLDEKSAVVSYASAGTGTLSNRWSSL
D(1A) dopamine receptor (Homo sapiens), sequence (P21728 whole entry, looked up): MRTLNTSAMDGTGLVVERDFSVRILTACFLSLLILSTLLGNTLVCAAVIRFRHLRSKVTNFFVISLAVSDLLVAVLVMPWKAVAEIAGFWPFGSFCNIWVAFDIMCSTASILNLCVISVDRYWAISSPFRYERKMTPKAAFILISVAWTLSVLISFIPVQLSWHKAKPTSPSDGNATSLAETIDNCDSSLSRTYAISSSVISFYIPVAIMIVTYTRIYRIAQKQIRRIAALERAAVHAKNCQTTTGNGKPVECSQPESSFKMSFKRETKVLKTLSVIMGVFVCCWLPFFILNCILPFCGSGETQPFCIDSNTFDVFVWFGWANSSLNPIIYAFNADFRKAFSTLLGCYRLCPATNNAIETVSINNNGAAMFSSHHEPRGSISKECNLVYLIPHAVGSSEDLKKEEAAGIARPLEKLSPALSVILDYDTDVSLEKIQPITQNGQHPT
Galactokinase (Homo sapiens), sequence (P51570 whole entry, looked up): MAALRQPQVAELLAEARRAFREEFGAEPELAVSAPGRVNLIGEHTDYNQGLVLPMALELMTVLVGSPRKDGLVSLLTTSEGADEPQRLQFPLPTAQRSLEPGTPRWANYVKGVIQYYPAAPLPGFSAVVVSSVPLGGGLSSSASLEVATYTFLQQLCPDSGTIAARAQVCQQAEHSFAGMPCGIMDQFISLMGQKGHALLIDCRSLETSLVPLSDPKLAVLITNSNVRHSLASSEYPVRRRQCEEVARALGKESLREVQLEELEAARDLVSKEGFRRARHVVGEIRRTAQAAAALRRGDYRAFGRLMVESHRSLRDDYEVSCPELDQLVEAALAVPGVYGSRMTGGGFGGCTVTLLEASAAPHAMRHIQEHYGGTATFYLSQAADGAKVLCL
Methanococcus maripaludis chaperonin (MmCpn), sequence (Q6LX38 1-543): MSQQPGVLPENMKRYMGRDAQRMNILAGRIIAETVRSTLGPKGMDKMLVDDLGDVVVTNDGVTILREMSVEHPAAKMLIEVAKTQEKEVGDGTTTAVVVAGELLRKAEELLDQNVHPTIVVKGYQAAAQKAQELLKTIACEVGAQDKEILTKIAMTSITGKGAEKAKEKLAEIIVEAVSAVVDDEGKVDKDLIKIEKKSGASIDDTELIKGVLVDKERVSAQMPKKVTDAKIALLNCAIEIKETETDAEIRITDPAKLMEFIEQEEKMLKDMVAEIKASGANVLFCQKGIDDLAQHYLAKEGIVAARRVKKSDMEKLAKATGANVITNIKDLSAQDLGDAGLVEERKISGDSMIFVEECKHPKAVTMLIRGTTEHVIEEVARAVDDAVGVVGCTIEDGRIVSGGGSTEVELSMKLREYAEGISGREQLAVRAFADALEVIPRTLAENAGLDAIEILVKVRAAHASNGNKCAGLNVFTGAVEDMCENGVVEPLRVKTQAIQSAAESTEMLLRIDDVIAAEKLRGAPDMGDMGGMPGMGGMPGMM
ATPase family AAA domain-containing protein 5 (Homo sapiens), sequence (Q96QE3 whole entry, looked up, the tested form may be a part): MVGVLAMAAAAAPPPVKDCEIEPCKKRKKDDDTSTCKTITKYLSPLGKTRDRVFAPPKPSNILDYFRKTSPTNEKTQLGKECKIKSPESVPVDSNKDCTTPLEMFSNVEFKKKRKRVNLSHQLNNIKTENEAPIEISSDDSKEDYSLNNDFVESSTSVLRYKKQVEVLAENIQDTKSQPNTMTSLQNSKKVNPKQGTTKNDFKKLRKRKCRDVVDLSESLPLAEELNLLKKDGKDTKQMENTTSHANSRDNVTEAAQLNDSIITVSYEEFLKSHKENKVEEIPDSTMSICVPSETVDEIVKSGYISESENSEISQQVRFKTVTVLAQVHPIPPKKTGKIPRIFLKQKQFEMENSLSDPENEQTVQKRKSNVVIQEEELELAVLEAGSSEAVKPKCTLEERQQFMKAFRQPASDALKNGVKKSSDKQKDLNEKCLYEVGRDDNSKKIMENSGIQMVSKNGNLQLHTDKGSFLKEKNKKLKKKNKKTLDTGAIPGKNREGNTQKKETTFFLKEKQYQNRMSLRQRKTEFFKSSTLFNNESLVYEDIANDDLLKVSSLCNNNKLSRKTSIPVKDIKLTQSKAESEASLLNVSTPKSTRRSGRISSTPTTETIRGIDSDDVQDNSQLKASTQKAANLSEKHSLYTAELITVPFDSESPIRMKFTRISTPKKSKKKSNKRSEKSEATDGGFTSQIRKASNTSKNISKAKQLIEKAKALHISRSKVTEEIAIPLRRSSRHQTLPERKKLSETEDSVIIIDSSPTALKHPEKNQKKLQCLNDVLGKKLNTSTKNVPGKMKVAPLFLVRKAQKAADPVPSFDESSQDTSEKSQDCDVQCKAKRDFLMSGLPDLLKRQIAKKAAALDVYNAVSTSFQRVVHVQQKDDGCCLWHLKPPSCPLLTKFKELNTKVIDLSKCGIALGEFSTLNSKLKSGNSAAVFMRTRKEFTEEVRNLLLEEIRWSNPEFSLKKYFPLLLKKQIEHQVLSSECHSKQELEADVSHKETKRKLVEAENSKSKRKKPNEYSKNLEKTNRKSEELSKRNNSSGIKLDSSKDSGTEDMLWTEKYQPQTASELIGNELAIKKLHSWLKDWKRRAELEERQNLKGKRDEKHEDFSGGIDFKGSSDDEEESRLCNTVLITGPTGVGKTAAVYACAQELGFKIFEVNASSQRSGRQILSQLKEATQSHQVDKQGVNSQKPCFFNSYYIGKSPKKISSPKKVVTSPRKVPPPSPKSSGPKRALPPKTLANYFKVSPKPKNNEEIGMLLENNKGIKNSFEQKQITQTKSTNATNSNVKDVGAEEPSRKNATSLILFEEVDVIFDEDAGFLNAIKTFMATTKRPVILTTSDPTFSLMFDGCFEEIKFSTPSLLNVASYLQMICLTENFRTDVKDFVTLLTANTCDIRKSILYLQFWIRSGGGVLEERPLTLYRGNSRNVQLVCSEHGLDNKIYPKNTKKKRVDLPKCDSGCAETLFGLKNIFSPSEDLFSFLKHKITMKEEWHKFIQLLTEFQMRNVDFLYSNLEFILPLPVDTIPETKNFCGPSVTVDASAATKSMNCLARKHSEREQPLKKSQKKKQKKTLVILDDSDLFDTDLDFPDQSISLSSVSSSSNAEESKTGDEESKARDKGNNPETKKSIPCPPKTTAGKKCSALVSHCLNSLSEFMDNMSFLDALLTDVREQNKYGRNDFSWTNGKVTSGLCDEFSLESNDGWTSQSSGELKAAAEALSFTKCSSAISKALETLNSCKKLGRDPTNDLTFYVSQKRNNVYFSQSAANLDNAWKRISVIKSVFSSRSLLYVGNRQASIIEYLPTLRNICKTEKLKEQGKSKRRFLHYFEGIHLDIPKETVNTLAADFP
Peptidyl-prolyl cis-trans isomerase NIMA-interacting 1 (Homo sapiens), sequence (Q13526 whole entry, looked up): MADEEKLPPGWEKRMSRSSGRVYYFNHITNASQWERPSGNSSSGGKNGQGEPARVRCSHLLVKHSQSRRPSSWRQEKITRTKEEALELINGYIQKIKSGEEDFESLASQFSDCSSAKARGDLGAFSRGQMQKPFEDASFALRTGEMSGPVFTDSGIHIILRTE
Chromobox protein homolog 1 (Homo sapiens), sequence (P83916 whole entry, looked up): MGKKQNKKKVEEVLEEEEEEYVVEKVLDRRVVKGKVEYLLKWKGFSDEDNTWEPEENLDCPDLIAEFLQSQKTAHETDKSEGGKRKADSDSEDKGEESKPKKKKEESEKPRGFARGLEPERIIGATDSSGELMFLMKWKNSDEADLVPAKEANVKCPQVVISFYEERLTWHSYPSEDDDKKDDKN

For `Oc1ccc(C2CNCCc3c2cc(O)c(O)c3Cl)cc1` (centres undefined), the Potency result in assay [1], in assay [6], in assay [7], in assay [8], in assay [9] and in [15] was “inactive” each time. Moreover, the Potency in [2] is 0.0067 µM (active). Also, the outcome in [3], in assay [4], in [5], in [10], in assay [11] and in [12] was inactive. Besides, the compound was called inactive in [13] and in assay [14]. For the same compound, the viability change in assay [9] worked out at 0.62%.

In the case of `O=c1[nH]cnc2[nH]ncc12`, the Potency result in [1], in assay [2], in [16], in assay [6], in assay [17] and in assay [7] was “inactive” in each case. The Potency entry in assay [8], in [9] and in assay [15] was “inactive” each time. Further, the outcome in assay [3], in [4], in [10], in [11], in [12] and in [13] was inactive. In addition, in assay [14], the result was inactive. The viability change in assay [9] turned out to be 5.19%.

In the case of `NNCCc1ccccc1`, the Potency entry in assay [1], in [2], in assay [16], in [6], in assay [17] and in assay [9] was “inactive” throughout. For the same compound, the Potency entry in [15] was “inactive”. The compound was called inactive in assay [3], in assay [4], in assay [5], in assay [18], in assay [10] and in assay [11]. Also, the compound was called inactive in assay [12], in [13] and in [14]. Moreover, the activation in assay [19] is 1.5% (inactive). The viability change in assay [9] turned out to be 2.04%.

`CC(C)(Sc1ccc(CCN(CCCCC2CCCCC2)C(=O)NC2CCCCC2)cc1)C(=O)O`: the Potency was 56.2 µM (active) and inactive in assay [1]; 56.2 µM (active) in assay [2]; 11.2 µM (active) in assay [16]; 44.7 µM (active) in assay [15]. In addition, the outcome in [3], in [4], in assay [5], in assay [10], in [11] and in [12] was inactive. For the same compound, the compound was called inactive in [14]. For the same compound, the Potency result in assay [6], in assay [7] and in [8] was “inactive” in each case. In addition, the activation in assay [19] was 1.5% (inactive).

In the case of `Nc1ccc(S(=O)(=O)Nc2ccnn2-c2ccccc2)cc1`, the Potency result in assay [1], in assay [2], in assay [16], in [6], in assay [17] and in assay [7] was “inactive” in each case. In addition, the Potency result in assay [8], in assay [9] and in assay [15] was “inactive” throughout. For the same compound, the compound was classed as inactive in [3], in [4], in assay [5], in assay [18], in assay [10] and in assay [11]. The outcome in assay [12], in [13] and in [14] was inactive. In addition, in assay [19], the activation was 1.12% (inactive). Further, in [9], the viability change was -5.45%.

Take `Cc1[nH]c(=O)c(C#N)cc1-c1ccc2nccn2c1`: the Potency result in assay [1], in [2], in [16], in assay [17], in [7] and in [9] was “inactive” in each case. For the same compound, the Potency entry in assay [15] is “inactive”. Also, the result in assay [3], in [4], in [5], in [18], in assay [10] and in assay [11] was inactive. Further, the compound was called inactive in [12], in assay [13] and in assay [14]. Besides, in [19], the activation is 0.25% (inactive). Also, the viability change in assay [9] is 7.27%.
